Laboratory results: PubChem BioAssay
Calls of active or inactive are those of the source. Unless noted, how the calls were made is not given here.

Assays:
[1] = compounds binding Alexa647 anti-His antibody – biochemical, small-molecule microarray, 635 nm fluorescence, artefact control for SMM control protein annotation, primary screen (AID 1128); settings: higher = more signal;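 further: score merges feature fluorescence with signal-to-noise for each printed compound spot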
[2] = system: Human papillomavirus type 1a E7 protein (residues 1-88); experiment: HPV1a E7 small-molecule binders, primary screen, biochemical, small-molecule microarray, residues 1-88, 635 nm (AID 1129); settings: small-molecule microarray binding, fluorescence 635 nm; higher = more signal
[3] = biological target: Focal adhesion kinase 1 (Homo sapiens) (UniProt Q05397); experiment: PTK2 protein binding on printed compound slides – biochemical, small-molecule microarray, 635/667 nm fluorescence, BSA, DTT, primary screen (AID 1130); settings: 635 nm fluorescence, higher = more signal;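 further: composite of spot emission at 667 nm and signal to noise over triplicate slides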
Sequence of Focal adhesion kinase 1 (Homo sapiens) (Q05397 whole entry, looked up): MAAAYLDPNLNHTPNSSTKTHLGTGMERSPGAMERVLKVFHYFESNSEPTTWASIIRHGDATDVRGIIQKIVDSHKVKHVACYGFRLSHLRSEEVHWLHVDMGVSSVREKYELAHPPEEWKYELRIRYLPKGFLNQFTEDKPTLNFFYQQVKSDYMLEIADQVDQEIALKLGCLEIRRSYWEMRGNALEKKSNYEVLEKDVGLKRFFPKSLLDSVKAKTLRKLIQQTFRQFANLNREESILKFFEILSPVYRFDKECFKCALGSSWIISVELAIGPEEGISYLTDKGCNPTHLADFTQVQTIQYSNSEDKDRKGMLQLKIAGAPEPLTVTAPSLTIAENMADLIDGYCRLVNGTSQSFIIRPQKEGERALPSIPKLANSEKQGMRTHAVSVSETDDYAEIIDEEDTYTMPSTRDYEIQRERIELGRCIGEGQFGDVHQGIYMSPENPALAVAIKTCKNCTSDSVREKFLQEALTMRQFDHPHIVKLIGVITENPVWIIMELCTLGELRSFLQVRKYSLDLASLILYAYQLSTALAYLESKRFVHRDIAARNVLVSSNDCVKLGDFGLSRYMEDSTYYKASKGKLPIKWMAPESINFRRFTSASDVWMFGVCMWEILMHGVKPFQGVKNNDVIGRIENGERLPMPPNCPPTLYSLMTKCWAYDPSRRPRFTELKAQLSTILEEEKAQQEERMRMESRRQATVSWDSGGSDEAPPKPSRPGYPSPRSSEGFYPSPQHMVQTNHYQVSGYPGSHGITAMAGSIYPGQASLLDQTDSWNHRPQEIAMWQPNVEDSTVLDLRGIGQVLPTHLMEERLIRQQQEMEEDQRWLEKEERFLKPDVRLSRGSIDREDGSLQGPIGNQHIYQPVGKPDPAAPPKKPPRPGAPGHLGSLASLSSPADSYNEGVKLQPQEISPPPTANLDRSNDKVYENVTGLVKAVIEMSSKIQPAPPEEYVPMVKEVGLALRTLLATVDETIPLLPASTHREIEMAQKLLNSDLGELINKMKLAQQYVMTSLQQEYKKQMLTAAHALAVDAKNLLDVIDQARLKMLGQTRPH

[4] = system: Fibrinogen (Alexa647-labelled); experiment: Alexa647-fibrinogen binding to printed small molecules – biochemical, small-molecule microarray, 635/667 nm fluorescence, artefact control for SMM control-protein annotation, profiling panel (AID 1131); settings: fibrinogen-A647 binding fluorescence, higher = more signal;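 further: z-score merges 667 nm fluorescence with per-spot signal-to-noise over triplicate slides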
[5] = biological target: Follistatin (Homo sapiens) (UniProt P19883); experiment: FST protein binding to printed compounds – biochemical, small-molecule microarray, 635/667 nm fluorescence, primary screen (AID 1132); settings: 635 nm fluorescence, higher = more signal
Sequence of Follistatin (Homo sapiens) (P19883 whole entry, looked up): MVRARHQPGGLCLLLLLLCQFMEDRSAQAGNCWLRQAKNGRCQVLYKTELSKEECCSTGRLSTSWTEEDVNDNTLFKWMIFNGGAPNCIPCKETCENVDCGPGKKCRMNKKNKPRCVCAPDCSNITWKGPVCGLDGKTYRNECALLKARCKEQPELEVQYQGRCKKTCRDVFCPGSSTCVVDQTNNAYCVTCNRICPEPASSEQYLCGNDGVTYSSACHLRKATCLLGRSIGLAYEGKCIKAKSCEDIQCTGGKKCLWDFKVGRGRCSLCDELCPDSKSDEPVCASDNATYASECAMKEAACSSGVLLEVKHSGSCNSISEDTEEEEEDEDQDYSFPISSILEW

[6] = biological target: Fibroblast growth factor 2 (Homo sapiens) (UniProt P09038); experiment: basic fibroblast growth factor binding to printed compounds – biochemical, small-molecule microarray, 635/667 nm fluorescence, primary screen (AID 1133); settings: FGF2, fluorescence 635/667, higher = more signal
Sequence of Fibroblast growth factor 2 (Homo sapiens) (P09038 whole entry, looked up): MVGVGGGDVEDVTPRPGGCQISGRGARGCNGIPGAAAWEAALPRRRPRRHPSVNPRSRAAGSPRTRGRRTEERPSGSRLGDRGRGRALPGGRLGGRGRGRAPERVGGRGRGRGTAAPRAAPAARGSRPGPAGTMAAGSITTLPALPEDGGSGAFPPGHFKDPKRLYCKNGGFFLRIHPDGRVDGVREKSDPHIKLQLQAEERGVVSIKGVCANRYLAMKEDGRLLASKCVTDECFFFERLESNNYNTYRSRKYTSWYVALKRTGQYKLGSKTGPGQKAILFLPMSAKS

[7] = JC-1 mitochondrial potential readout, lung cancer cells – cell-based, A549, JC-1 fluorescence, basal, 24 h, 100 nL, profiling panel (AID 1138); settings: higher = more signal;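 further: A549 lung adenocarcinoma cells under basal conditions with no added stimulus; test concentration not given here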
[8] = system: Lefty1; experiment: Lefty1 protein binding to printed compounds – biochemical, small-molecule microarray, 635/667 nm fluorescence, primary screen (AID 1139); settings: fluorescence 635/667, higher = more signal
[9] = system: wheat germ agglutinin (Triticum aestivum), Alexa647-labelled; experiment: Alexa647-WGA lectin binding to printed small molecules – biochemical, small-molecule microarray, 635/667 nm fluorescence, artefact control for SMM control-protein annotation, profiling panel (AID 1140); settings: WGA-A647 binding, 635 nm fluorescence, higher = more signal;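 further: score merges 667 nm feature emission with signal to noise over triplicate slides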
[10] = biological target: Luciferin 4-monooxygenase (Photinus pyralis) (UniProt P08659); experiment: inhibition of purified Photinus pyralis luciferase – biochemical, luminescence, purified enzyme, 2006 set, primary screen (AID 1141); settings: purified firefly luciferase, SteadyGlo luminescence, 30 min; higher = more signal, called active from +8 up or from −8 down;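 further: cell-free assay with purified firefly luciferase at 100 ng per well in PBS; test concentration not given here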
Sequence of Luciferin 4-monooxygenase (Photinus pyralis) (P08659 whole entry, looked up): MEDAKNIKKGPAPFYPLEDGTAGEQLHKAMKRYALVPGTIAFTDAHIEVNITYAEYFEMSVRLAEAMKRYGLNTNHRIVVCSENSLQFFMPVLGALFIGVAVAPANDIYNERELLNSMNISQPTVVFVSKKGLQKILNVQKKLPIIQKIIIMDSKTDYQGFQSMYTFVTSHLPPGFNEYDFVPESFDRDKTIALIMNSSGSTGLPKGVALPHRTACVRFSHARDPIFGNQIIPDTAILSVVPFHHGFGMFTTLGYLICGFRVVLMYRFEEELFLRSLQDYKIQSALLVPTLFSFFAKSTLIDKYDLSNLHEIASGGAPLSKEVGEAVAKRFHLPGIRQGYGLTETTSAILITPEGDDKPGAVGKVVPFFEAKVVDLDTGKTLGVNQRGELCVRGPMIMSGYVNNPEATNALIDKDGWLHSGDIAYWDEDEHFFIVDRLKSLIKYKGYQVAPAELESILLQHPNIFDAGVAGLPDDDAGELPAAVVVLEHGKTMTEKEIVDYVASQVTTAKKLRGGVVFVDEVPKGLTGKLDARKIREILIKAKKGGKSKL

[11] = system: Wnt5a (protein binding on small-molecule microarray); experiment: small molecules binding Wnt5a protein – biophysical, small-molecule microarray, 635/667 nm fluorescence, primary screen (AID 1142); settings: 635 nm fluorescence, higher = more signal;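 further: fluorescence read at 667 nm with signal to noise per printed feature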
[12] = ATP-based viability of Huh7 replicon cells – cell-based, CellTiter-Glo luminescence, basal, 48 h, cytotoxicity control for HCV replication inhibitor project, primary screen (AID 1143); settings: higher = more signal, called active from +8 up or from −8 down;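 further: Huh7 hepatoma cells carrying a hepatitis C replication reporter with no stimulus; test concentration not given here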
[13] = Pseudomonas biofilm growth suppression – PAO1 strain, BacTiter-Glo luminescence, LB-PBS, primary screen (AID 1144); settings: P. aeruginosa PAO1 biofilm, 12 h, higher = more signal
[14] = basal CRE-LacZ reporter activity in PC12 – cell-based, unstimulated, primary screen (AID 1145); settings: no forskolin, luminescence, 4.5 h, higher = more signal, called active from +8 up or from −8 down
[15] = forskolin-driven CRE-LacZ activity in PC12 – cell-based, CRE-LacZ reporter, forskolin-stimulated, primary screen (AID 1146); settings: luminescence, 4.5 h, higher = more signal, called active from +8 up or from −8 down;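 further: PC12 cells with 6xCRE LacZ reporter stimulated by forskolin 10 µM; beta-galactosidase reporter signal reflecting CREB driven transcription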
[16] = biological target: Streptavidin (Streptomyces avidinii) (UniProt P22629); experiment: compounds binding control protein streptavidin – biophysical, small-molecule microarray, 635/667 nm fluorescence, artefact control for SMM compound annotation, primary screen (AID 1147); settings: higher = more signal;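 further: signal reflects streptavidin binding to arrayed compounds as a control protein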
Sequence of Streptavidin (Streptomyces avidinii) (P22629 whole entry, looked up): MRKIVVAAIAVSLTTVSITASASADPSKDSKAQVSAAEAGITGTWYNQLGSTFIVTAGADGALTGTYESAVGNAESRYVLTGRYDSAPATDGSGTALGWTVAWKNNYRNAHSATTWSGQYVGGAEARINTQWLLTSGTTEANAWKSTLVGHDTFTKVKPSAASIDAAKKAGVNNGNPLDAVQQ

[17] = probe aInhba binding on compound microarray – biochemical, small-molecule microarray, 635/667 nm fluorescence, primary screen (AID 1148); settings: higher = more signal;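 further: score merges 667nm spot fluorescence with signal-to-noise for antibody binding to printed compounds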
[18] = biological target: Torsin-1A (Homo sapiens) (UniProt O14656); experiment: TOR1A wild-type binding on microarray – cell lysate, small-molecule microarray, lysate, 635/667 nm, primary screen (AID 1149); settings: COS7 hTOR1A-WT lysate, 635 nm fluorescence, higher = more signal
Sequence of Torsin-1A (Homo sapiens) (O14656 whole entry, looked up): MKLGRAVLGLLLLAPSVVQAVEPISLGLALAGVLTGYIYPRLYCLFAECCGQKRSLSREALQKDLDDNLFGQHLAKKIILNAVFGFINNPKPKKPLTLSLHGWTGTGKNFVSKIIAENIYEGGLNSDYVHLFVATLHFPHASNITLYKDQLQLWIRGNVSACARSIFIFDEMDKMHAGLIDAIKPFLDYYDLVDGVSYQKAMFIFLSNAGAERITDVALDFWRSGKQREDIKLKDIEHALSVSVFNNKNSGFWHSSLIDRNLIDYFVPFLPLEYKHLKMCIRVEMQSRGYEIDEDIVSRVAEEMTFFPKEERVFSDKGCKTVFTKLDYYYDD

[19] = biological target: Torsin-1A (Homo sapiens) (UniProt O14656); experiment: torsin A mutant lysate binding on microarrays – cell lysate, small-molecule microarray, COS7 lysate, 635/667 nm fluorescence, primary screen (AID 1150); settings: COS7 hTOR1A mutant lysate, 635 nm fluorescence, higher = more signal;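 further: score pools 667 nm emission and signal to noise measuring lysate protein binding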
[20] = system: Sonic hedgehog protein (Shh); experiment: Sonic hedgehog microarray binding compounds – biochemical, small-molecule microarray, 635/667 nm fluorescence, primary screen (AID 1151); settings: 635 nm fluorescence, higher = more signal;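 further: Shh protein binding to compounds spotted on small-molecule microarray slides; score combines spot fluorescence intensity with signal-to-noise across triplicate slides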

Question: What does the source list for `CN1C(=O)C2C=CC(C(O)c3cccc4ccccc34)N(NC(=O)OC(C)(C)C)C2C1=O` (stereo not given)?
Answer: composite z-score [1]: 1.45; composite z-score [2]: 1.02; composite z-score [3]: 1.83; composite z-score [4]: 0.691; composite z-score [5]: 0.435; composite z-score [6]: -0.331; z-score [7]: 0.274; composite z-score [8]: -0.516; composite z-score [9]: 1.16; z-score [10]: 0.216 (inactive); composite z-score [11]: 0.611; z-score [12]: 0.227 (inactive); z-score [13]: 0.489 (inactive); z-score [14]: 1 (inactive); z-score [15]: 0.6 (inactive); composite z-score [16]: 1.51; composite z-score [17]: 0.723; composite z-score [18]: 0.104; composite z-score [19]: 1.41; composite z-score [20]: -0.271

Question: Which results are given for `O=C1C[C@@](C(=O)O)(c2ccc([N+](=O)[O-])cc2)[C@@H](c2ccc(CO)cc2)N1CC12CC3CC(CC(C3)C1)C2`?
Answer: composite z-score [1]: 1.2; composite z-score [2]: 1.19; composite z-score [3]: 0.486; composite z-score [4]: 0.732; composite z-score [5]: 0.563; composite z-score [6]: -0.119; z-score [7]: 2.19; composite z-score [8]: 0.43; composite z-score [9]: 1.02; z-score [10]: -0.162 (inactive); composite z-score [11]: 0.319; z-score [12]: -5.13 (inactive); z-score [13]: -1.03 (inactive); z-score [14]: -0.322 (inactive); z-score [15]: 0.351 (inactive); composite z-score [16]: 0.791; composite z-score [17]: -0.0759; composite z-score [18]: 0.734; composite z-score [19]: 0.949; composite z-score [20]: 1.76

Question: For `CCCCCCCCCCC(O)C1C=CC2C(=O)NC(=O)C2N1Nc1ccccn1` (stereo not given), which composite z-score [1] is on record?
Answer: 0.121

Question: And the composite z-score [2]?
Answer: 0.749

Question: And the composite z-score [3]?
Answer: 0.675

Question: What about the composite z-score [4] of the same compound?
Answer: 0.666

Question: And the composite z-score [5]?
Answer: -0.008

Question: And the composite z-score [6]?
Answer: -1.4

Question: What about the z-score [7] of the same compound?
Answer: 0.706

Question: What about the composite z-score [8] of the same compound?
Answer: -0.458

Question: And the composite z-score [9]?
Answer: 0.331

Question: And the z-score [10]?
Answer: -0.765 (inactive)

Question: And the composite z-score [11]?
Answer: -0.41

Question: What about the z-score [12] of the same compound?
Answer: -3.4 (inactive)

Question: What about the z-score [13] of the same compound?
Answer: -1.27 (inactive)

Question: And the z-score [14]?
Answer: 3.3 (inactive)

Question: And the z-score [15]?
Answer: 0.383 (inactive)

Question: What about the composite z-score [16] of the same compound?
Answer: 0.606

Question: What about the composite z-score [17] of the same compound?
Answer: -0.0087

Question: What about the composite z-score [18] of the same compound?
Answer: -1.17

Question: And the composite z-score [19]?
Answer: -0.213

Question: And the composite z-score [20]?
Answer: -0.478

Question: For `CO[C@H]1O[C@H](CO)[C@@H](OC(=O)Nc2ccc(C(F)(F)F)cc2)[C@H](OC(=O)Nc2ccccc2)[C@H]1OC(=O)Nc1ccccc1`, which composite z-score [1] is on record?
Answer: 2.65

Question: And the composite z-score [2]?
Answer: 1.25

Question: What about the composite z-score [3] of the same compound?
Answer: 1.15

Question: What about the composite z-score [4] of the same compound?
Answer: 0.737

Question: And the composite z-score [5]?
Answer: 1.29

Question: What about the composite z-score [6] of the same compound?
Answer: 0.805

Question: What about the z-score [7] of the same compound?
Answer: -1.89

Question: What about the composite z-score [8] of the same compound?
Answer: 0.88

Question: What about the composite z-score [9] of the same compound?
Answer: 1.33

Question: What about the z-score [10] of the same compound?
Answer: -0.579 (inactive)

Question: And the composite z-score [11]?
Answer: 0.71

Question: And the z-score [12]?
Answer: -5.9 (inactive)

Question: What about the z-score [13] of the same compound?
Answer: -0.109 (inactive)

Question: And the z-score [14]?
Answer: 3.11 (inactive)

Question: And the z-score [15]?
Answer: -1.51 (inactive)

Question: And the composite z-score [16]?
Answer: 1.22

Question: What about the composite z-score [17] of the same compound?
Answer: 0.3

Question: What about the composite z-score [18] of the same compound?
Answer: 0.386

Question: What about the composite z-score [19] of the same compound?
Answer: 0.183

Question: What about the composite z-score [20] of the same compound?
Answer: 1.2

Question: Which composite z-score [1] does the source give for `COC(=O)[C@@]1(Cc2ccc(OC)cc2)[C@H]2c3cc(C(=O)N(C)C)n(Cc4cc(F)c(F)c(F)c4)c3C[C@H]2CN1C(=O)c1ccccc1` here?
Answer: 1

Question: What about the composite z-score [2] of the same compound?
Answer: 1.21

Question: And the composite z-score [3]?
Answer: 1.86

Question: And the composite z-score [4]?
Answer: 1.01

Question: And the composite z-score [5]?
Answer: 0.761

Question: And the composite z-score [6]?
Answer: -0.965

Question: What about the z-score [7] of the same compound?
Answer: -0.787

Question: And the composite z-score [8]?
Answer: 0.0601

Question: What about the composite z-score [9] of the same compound?
Answer: 0.952

Question: What about the z-score [10] of the same compound?
Answer: 1.07 (inactive)

Question: What about the composite z-score [11] of the same compound?
Answer: 0.397

Question: And the z-score [12]?
Answer: -4.47 (inactive)

Question: And the z-score [13]?
Answer: -0.00792 (inactive)

Question: What about the z-score [14] of the same compound?
Answer: 1.34 (inactive)

Question: And the z-score [15]?
Answer: 1.12 (inactive)

Question: And the composite z-score [16]?
Answer: 1.63

Question: And the composite z-score [17]?
Answer: 0.528

Question: What about the composite z-score [18] of the same compound?
Answer: -0.312

Question: What about the composite z-score [19] of the same compound?
Answer: 0.712

Question: And the composite z-score [20]?
Answer: -0.692
